Data on 57 compounds can be found in paper PMC4336329 (PLoS ONE, 2015).

Out of some 310,000 compounds screened, about 14,000 (4.5%) showed an effect of 50% or more. The effect is printed as a negative number. The entries come from a sample that favours strong results as a whole.
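Note: peak tail current of the secondary pulse compared with the same well before compound.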

human ether-à-go-go-related gene (hERG) potassium channel, sequence (Q12809 whole entry, looked up): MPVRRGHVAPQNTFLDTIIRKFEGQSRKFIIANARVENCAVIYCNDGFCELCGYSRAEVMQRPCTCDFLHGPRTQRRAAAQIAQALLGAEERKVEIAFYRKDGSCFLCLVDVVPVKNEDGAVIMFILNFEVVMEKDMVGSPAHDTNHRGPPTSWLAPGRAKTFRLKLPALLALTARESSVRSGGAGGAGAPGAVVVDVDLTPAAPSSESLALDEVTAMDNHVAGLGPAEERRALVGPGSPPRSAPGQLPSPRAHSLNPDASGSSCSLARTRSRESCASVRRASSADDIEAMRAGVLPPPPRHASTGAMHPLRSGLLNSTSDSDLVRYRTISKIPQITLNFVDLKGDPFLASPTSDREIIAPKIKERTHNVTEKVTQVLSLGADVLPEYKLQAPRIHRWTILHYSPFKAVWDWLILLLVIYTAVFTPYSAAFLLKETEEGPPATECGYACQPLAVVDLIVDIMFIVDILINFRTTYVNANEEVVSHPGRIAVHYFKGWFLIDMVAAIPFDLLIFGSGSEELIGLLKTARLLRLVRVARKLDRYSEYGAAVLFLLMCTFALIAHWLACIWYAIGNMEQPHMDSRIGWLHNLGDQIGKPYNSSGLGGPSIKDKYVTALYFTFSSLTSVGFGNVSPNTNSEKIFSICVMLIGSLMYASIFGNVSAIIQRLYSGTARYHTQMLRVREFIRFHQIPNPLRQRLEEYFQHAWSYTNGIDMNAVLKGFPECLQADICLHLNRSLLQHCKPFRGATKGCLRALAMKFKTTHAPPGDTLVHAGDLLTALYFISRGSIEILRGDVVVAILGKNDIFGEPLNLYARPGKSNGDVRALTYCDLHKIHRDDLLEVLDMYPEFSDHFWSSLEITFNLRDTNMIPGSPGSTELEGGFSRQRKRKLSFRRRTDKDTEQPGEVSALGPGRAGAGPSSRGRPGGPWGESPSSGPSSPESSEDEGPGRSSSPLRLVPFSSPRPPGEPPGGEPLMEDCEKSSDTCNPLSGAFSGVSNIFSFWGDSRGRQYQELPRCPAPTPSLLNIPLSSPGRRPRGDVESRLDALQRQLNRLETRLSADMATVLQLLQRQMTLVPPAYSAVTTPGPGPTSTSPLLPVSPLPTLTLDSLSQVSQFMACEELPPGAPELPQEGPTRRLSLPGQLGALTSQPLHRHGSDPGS

The test concerns the target human ether-à-go-go-related gene (hERG) potassium channel (human, UniProt Q12809). As to the kind of experiment: primary screen, population patch clamp on CHO cells stably expressing hERG; higher = less effect of the substance.
With `CCOc1ccc2nc(N3CCCC(C(=O)NCC4CCCO4)C3)sc2c1` (stereo not drawn), the “hERG current change (%, negative = inhibition) at 10uM” value is on record as -19.1%.
With `COCCN1CCCC(CNCc2cn(C)nc2-c2ccc(Oc3ccccc3)cc2)C1` (stereo not drawn) the figure was -33.2%; with `Cc1ccc(S(=O)(=O)NNC(=O)c2cnn(-c3ccccc3)c2-n2cccc2)cc1`, -15%.
For the compound `COc1ccc(Nc2nc(-c3ccccc3)c3ccccc3n2)cc1`, the “hERG current change (%, negative = inhibition) at 10uM” value amounted to -5.22%.
With `Cc1ccc2c(C)c(C(=O)N3CCC(N4CCC(C(=O)NC5CC5)CC4)CC3)oc2c1` the figure was -59.1%.
With `Cc1ccc(NC(=O)Cn2nnc(-c3ccccc3NC(=O)c3cccs3)n2)cc1` the figure was 21.7%; with `COc1ccccc1NC(=O)/C(=C\c1cccnc1)NC(=O)c1ccc(C)cc1`, -71.9%.
For `NC(=O)c1cc([N+](=O)[O-])ccc1NCc1cnccn1` the value was -12.9%; for `CN(C(=O)c1ccccc1OC1CCN(S(C)(=O)=O)CC1)C1CCOC1` (stereo not drawn), 11.7%.
Consider `Cc1cc(C)cc(OCC(=O)NCC2CCCO2)c1` (stereo not drawn), for which the “hERG current change (%, negative = inhibition) at 10uM” value is listed as -11.8%.
For `O=c1c(Cc2c(F)cccc2Cl)c(O)ccn1C1CC1` the value was -11.7%; for `COc1ccc(N2CCN(C(=O)c3oc4ccccc4c3NC(=O)Cc3cccc(OC)c3)CC2)cc1`, -30.2%.
With `CCOC(=O)CN(C#N)c1nc(C)cc(C)n1` the figure was -7.84%; with `O=C(COC(=O)c1ncc(Cl)c(Cl)c1Cl)NC1CCCCCC1`, 19%; with `CCOC(=O)CCNC(=O)N1CCCC(C(=O)c2cccc(OC(C)C)c2)C1` (stereo not drawn), -10.3%.
With `CN(CC(O)COCc1cccs1)C1CCCCC1` (stereo not drawn) the figure was -12.1%; with `COc1ccc2c(Cl)c(-c3nnc4n3CCCCC4)sc2c1`, -51.2%; with `Cn1c2ccccc2c2c(C(=O)O)cn(C3CCCC3)c(=O)c21`, 7.78%.
`CN(Cc1ccccc1)S(=O)(=O)c1ccc(OCC(=O)NCc2ccncc2)cc1`: the “hERG current change (%, negative = inhibition) at 10uM” value is -53.6%.
As to `COc1ccc(-c2noc(-c3ccccc3C(=O)NCc3ccco3)n2)cc1`, the “hERG current change (%, negative = inhibition) at 10uM” value is reported as 3.2%.
For `CCC(c1nnnn1Cc1ccccc1)N1CCN(C(=O)c2ccco2)CC1` (stereo not drawn) the value was -36.3%.
For `N#Cc1ccc(-c2ccc(Cl)cc2)nc1SCC(=O)c1cccc(Cl)c1`, the “hERG current change (%, negative = inhibition) at 10uM” value was 28.9%.
In the case of `Cc1ccc(NC(=S)NC2CC3CCCC(C2)N3Cc2cccs2)cc1` (stereo not drawn), the “hERG current change (%, negative = inhibition) at 10uM” value was -56.5%.
With `CCC1=NN(C(=O)c2ccccc2Br)C(O)(c2ccc(Br)cc2)C1` (stereo not drawn) the figure was 25.2%; with `COc1ccc(CNC(=O)CSc2n[nH]c(N)n2)cc1`, 20.1%.
For `CCCOC(=O)c1ccc(NC(=O)Oc2ccccc2)cc1`, the “hERG current change (%, negative = inhibition) at 10uM” value was 3.21%.
Consider `Cc1ccc(-c2noc(CCC(=O)NCC3CCCO3)n2)cc1` (stereo not drawn), for which the “hERG current change (%, negative = inhibition) at 10uM” value is on record as 2%.
With `Cc1ccc(-c2ccc(C(=O)O)[nH]2)cc1` the figure was -19.1%.
Take `O=C(N/N=C/c1ccncc1)c1cccc(NC(=O)c2ccccc2Cl)c1`: the “hERG current change (%, negative = inhibition) at 10uM” value was -2.33%.
With `CCN1C(=O)/C(=C/C2=Cc3ccccc3OC2C)SC1=S` (stereo not drawn) the figure was 14.7%.
With `Cc1ccc(-c2c[n+]3c(n2-c2ccccc2)CCC3)cc1.[Br-]` the figure was -48.9%; with `CC(c1ccccc1)N(CCC(c1ccccc1)C1CCOC(C)(C)C1)C(=O)c1ccco1` (stereo not drawn), -22.2%; with `COc1cc(NC(=O)Cc2c(C(=O)O)n(C)c3ccccc23)cc(OC)c1OC`, 35%.
As for `CCCc1cnc(N2CCN(C(=O)c3ccc(OC)cc3)CC2)nc1`, the “hERG current change (%, negative = inhibition) at 10uM” value was -52.4%.
On to `CN(Cc1ccccc1)C(=S)Nc1cccnc1`, for which the “hERG current change (%, negative = inhibition) at 10uM” value is 9.05%.
With `O=C(NCCc1ccc(Cl)cc1)/C(=C/c1cccnc1)NC(=O)c1ccccc1` the figure was -70.9%; with `Nc1nonc1C(=O)OCC(=O)c1ccc(Cl)cc1`, 4.6%.
As to `O=c1c(Cc2ccccc2)c(O)ccn1C1CCCCCCC1`, the “hERG current change (%, negative = inhibition) at 10uM” value is listed as 10.1%.
For `CCN(CC)CCN=C(C)c1c(O)n(-c2ccccc2OC)c(=O)[nH]c1=O` the value was 4.71%; for `Cc1ccc(C2C=C(c3ccccc3)Nc3ncnn32)cc1` (stereo not drawn), -64.7%.
On to `c1cncc(C2CCCCN2)c1` (stereo not drawn), for which the “hERG current change (%, negative = inhibition) at 10uM” value is -6.38%.
`Cc1ccccc1NC(=O)N1CCN(c2ncccn2)CC1`: the “hERG current change (%, negative = inhibition) at 10uM” value was 4.15%.
With `CCOC(=O)C1(Cc2ccc(Cl)cc2)CCN(Cc2ccon2)CC1` the figure was -49.5%; with `COc1cc2sc3ccc(C#Cc4ccccn4)cc3c(=O)c2cc1OC`, 14.9%.
Regarding `O=[N+]([O-])c1ccc(O)c(/C=N/n2c(-c3ccccc3)n[nH]c2=S)c1`, the “hERG current change (%, negative = inhibition) at 10uM” value is 17.9%.
With `CCN1CCN(Cc2nc(N)nc(Nc3ccc(C)c(C)c3)n2)CC1`, the “hERG current change (%, negative = inhibition) at 10uM” value is reported as -65.8%.
With `CCOc1ccc(C(c2nnnn2Cc2ccccc2)N2CCN(C(=O)c3ccco3)CC2)cc1.Cl` (stereo not drawn) the figure was -57%.
For the compound `Cc1cc(NS(=O)(=O)c2ccc(NC(=O)N[C@H](C(=O)O)C(C)C)cc2)no1`, the “hERG current change (%, negative = inhibition) at 10uM” value is recorded as 29.3%.
Consider `CCOC(=O)c1cc(NCc2cccs2)ccc1N1CCOCC1`, for which the “hERG current change (%, negative = inhibition) at 10uM” value is on record as -3.79%.
Consider `O=C(NCCO)/C(=C\c1ccc2c(c1)OCO2)NC(=O)c1ccc(Br)cc1`, for which the “hERG current change (%, negative = inhibition) at 10uM” value is reported as -51.9%.
For the compound `C=CCC(O)(CCN1CCCCC1)c1ccccc1.Cl` (stereo not drawn), the “hERG current change (%, negative = inhibition) at 10uM” value was -10.8%.
Take `CCCCNC(=O)[C@H]1C[C@H]1[C@@H](O)[C@H](CO)NC(=O)[C@H](COCc1ccccc1)NC(=O)OC(C)(C)C`: the “hERG current change (%, negative = inhibition) at 10uM” value is given as 21.5%.
Consider `O=C(Oc1ccc(F)cc1)c1ccc2c(=O)n3c(nc2c1)CCC3`, for which the “hERG current change (%, negative = inhibition) at 10uM” value is -21.6%.
With `COc1cc2ccccc2cc1C(=O)Nc1ccncc1` the figure was -24.8%.
With `COc1ccc(CN2CCN(CCc3ccccc3)C(CCO)C2)c(O)c1` (stereo not drawn) the figure was -71.7%.
With `Cc1nn2cnc3sc4c(c3c2nc1=O)CCCC4` the figure was -3.17%; with `c1ccc2c(c1)OCCOCCOCCOCCOc1ccccc1OCCOCCOCCO2`, -62.1%.
